Inconclusive results are not listed. Calls of active or inactive are those of the source. How the source made its calls: active means hit-call score of the fitted dose curve at least 0.9, where 1 is the maximum; inconclusive means response in the unintended direction; inactive means score below 0.9.
Test: CLD_ACTIN_24hr: CellzDirect (CLD) Gene Expression Assay for Baseline Control (Actin) at 24 hours (AID 2283670)
Experimental: CLD_24hr is a cell-based, multiplexed-readout assay that uses hepatocyte, a human liver primary cell, with measurements taken at 24 hours after chemical dosing in a 96-well plate.CLD_ACTIN_24hr is one of 16 assay component(s) measured or calculated from the CLD_24hr assay. It is designed to make measurements of mRNA induction, a form of inducible reporter, as detected with chemiluminescence signals by Quantitative Nuclease Protection Assay (qNPA) technology.Data from the assay component CLD_ACTIN_24hr was analyzed at the endpoint, CLD_ACTIN_24hr, in the positive analysis fitting direction relative to DMSO as the negative control and baseline of activity. Using a type of inducible reporter, gain-of-signal activity can be used to understand changes in the reporter gene as they relate to the gene ACTA1. Furthermore, this assay endpoint can be referred to as a secondary readout, because this assay has produced multiple assay endpoints where this one serves a background control function. To generalize the intended target to other relatable targets, this assay endpoint is annotated to the background measurement intended target family, where subfamily is baseline control.
Human hepatocyte cultures were treated daily for two consecutive days with fresh dosing solutions containing appropriate concentrations of the 320 ToxCast chemicals (chemical identities were blinded to CellzDirect and other ToxCast collaborators), vehicle control (0.2% DMSO), and positive control inducers as summarized in Table 1. Due to the large number of treatment groups and chemicals examined, the ToxCast chemicals were divided into two groups (spanning two independent cultures of hepatocytes from separate donor preparations (Hu778: ToxCast plates 1 and 2; Hu776: ToxCast plates 3 and 4). Each preparation of human hepatocyte cultures was treated with respective vehicle control, medium only control, set of six positive controls/reference chemicals for the five hepatic receptor pathways, and a subset of eight of the ToxCast chemicals (indoxacarb, pyrithiobac-sodium, norflurazon, cyhalofop-butyl, methomyl, thiram, acetochlor, and propiconazole). These replicate data, coupled with internal replicates designed within the blinded ToxCast chemical library, provided additional data to evaluate interindividual differences between hepatocyte preparations and their potential impact on chemical profiles.Cell morphology and integrity were evaluated using phase-contrast microscopy as an indicator of hepatocyte cell health (Tyson & Green, 1987). Cultures for each treatment group (i.e., media, vehicle [0.2% DMSO], positive control inducers [multiple concentrations], and the ToxCast chemicals [multiple concentrations]) were observed and cell morphology was assessed relative to vehicle control cultures at each harvest time point (0, 6, 24, or 48 h). […] Images were evaluated at the conclusion of the study to assess changes in cell integrity and account for the effects of chemical exposure on uncharacteristic changes in concentration-dependent gene expression profiles. The results from these determinations of apparent cytotoxicity were annotated (yes/no) alongside the corresponding qNPA data for reference.At the conclusion of each treatment period, hepatocyte cultures (96-well) were washed with 1 volume of HBSS, lysed by addition of 25 ul ArrayPlate lysis buffer (HTG, Tucson, AZ), and 70 ul/well of Denaturation Oil, denatured by incubation at 95C for 10 min, and frozen at approximately -70C until analysis by nuclease protection assay (qNPA) (Roberts et al., 2007). For qNPA analysis, cell lysates were thawed at 50C for approximately 30 min, qNPA probes were added, and samples were incubated at 95C for 10 min to begin the detection process by denaturing the target RNA, dissociating the duplexes and secondary structure hybridization. At the conclusion of the hybridization period, S1 nuclease reagent was added to each sample to digest all nonprotected nucleotides at 50C for 60-90 min. […]

Row | Structure (SMILES) | outcome
1 | COC(=O)c1ccc(CNS(C)(=O)=O)cc1S(=O)(=O)NC(=O)Nc1nc(OC)cc(OC)n1 | inactive
2 | COc1nc(C)nc(NC(=O)NS(=O)(=O)c2ccccc2OCCCl)n1 | inactive
3 | CCOC(=O)COc1cc(-n2ncc(C(F)(F)F)c(C)c2=O)c(F)cc1Cl | inactive
4 | CCCCOC(=O)[C@@H](C)Oc1ccc(Oc2ccc(C(F)(F)F)cn2)cc1 | inactive
5 | CCC(C)OC(=O)N1CCCCC1CCO (configuration not stated) | inactive
6 | CSC(=O)c1cccc2nnsc12 | inactive
7 | N#CSCSc1nc2ccccc2s1 | inactive
8 | COC(=O)c1ccc(I)cc1S(=O)(=O)NC(=O)Nc1nc(C)nc(OC)n1 | inactive
9 | C=CCOC(Cn1ccnc1)c1ccc(Cl)cc1Cl (configuration not stated) | inactive
10 | COc1c(Cl)ccc(Cl)c1C(=O)O | inactive
11 | COC(=O)c1ccccc1S(=O)(=O)NC(=O)Nc1nc(OC(F)F)cc(OC(F)F)n1 | inactive
12 | COC(=O)c1c(Cl)nn(C)c1S(=O)(=O)NC(=O)Nc1nc(OC)cc(OC)n1 | inactive
13 | CCOC(=O)NCCOc1ccc(Oc2ccccc2)cc1 | inactive
14 | CC1(C)C(C=C(Cl)Cl)C1C(=O)OCc1cccc(Oc2ccccc2)c1 (configuration not stated) | inactive
15 | CCCCCOC(=O)COc1cc(N2C(=O)C3=C(CCCC3)C2=O)c(F)cc1Cl | inactive
16 | CCCCOC(=O)C(C)Oc1ccc(Oc2ccc(C(F)(F)F)cn2)cc1 (configuration not stated) | inactive
17 | CCCN(CCC)C(=O)SCC | inactive
18 | c1ccc(Nc2ccccc2)cc1 | inactive
19 | CCCCCCC(C)OC(=O)COc1nc(F)c(Cl)c(N)c1Cl (configuration not stated) | inactive
20 | S=C(S)NCCNC(=S)S.[Mn+2].[S-]C([S-])=NCCN=C([S-])[S-].[Zn+2] | inactive
21 | CC(C)(c1ccc(O)cc1)c1ccc(O)cc1 | inactive
22 | CC(C)(C)[C@@H](O)[C@@H](Cc1ccc(Cl)cc1)n1cncn1 | inactive
23 | COC(=O)c1ccccc1C(=O)O | inactive
24 | CCCOC(=O)c1ccc(C(=O)OCCC)nc1 | inactive
25 | CCOC(=O)C(C)Oc1ccc(Oc2nc3ccc(Cl)cc3o2)cc1 (configuration not stated) | inactive
26 | Oc1ccc(C(c2ccc(O)cc2)C(Cl)(Cl)Cl)cc1 | inactive
27 | O=C(O)C1(C(=O)Nc2ccc(Cl)cc2Cl)CC1 | inactive

From PubChem BioAssay (EPA / NIEHS)
